Laboratory results from PubChem BioAssay (EPA / NIEHS).
Activity calls are given as the source filed them. Rule for the calls: active = hit-call score of the fitted dose curve at least 0.9, where 1 is the maximum; inactive = score below 0.9.

Assays:
Conditions in all cases: mRNA level, 48 h; actives raise or lower the signal
[1] = read-out: Glutathione S-transferase M3 (GSTM3), GSTM3 (gene 2947); test: LTEA_HepaRG_GSTM3: Life Technologies and Expression Analysis (LTEA) Assay for Glutathione S-transferase M3 (GSTM3) using HepaRG (AID 2283501)
In short: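 Changes in GSTM3 expression, an oxidative-stress marker, were scored by bidirectional curve fitting against 0.5% DMSO vehicle. Human HepaRG cultures received chemicals for 48 h in duplicate, highest concentration 100 uM with half-log dilutions.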

[2] = read-out: Heat shock 70 kDa protein 1 (HSPA1A), gene 3303; test: LTEA_HepaRG_HSPA1A: Life Technologies and Expression Analysis (LTEA) Assay for Heat shock 70 kDa protein 1 (HSPA1A) using HepaRG (AID 2283502)
In short: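 Differentiated human HepaRG cells in serum-free induction medium were exposed in duplicate for 48 h to eight concentrations (top 100 uM, half-log steps, 0.5% DMSO). HSPA1A mRNA was quantified by qRT-PCR, normalized to ACTB, GAPDH and POLR2A, and fitted bidirectionally against DMSO.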

[3] = read-out: Hypoxia-inducible factor 1-alpha (Homo sapiens) (UniProt Q16665); test: LTEA_HepaRG_HIF1A: Life Technologies and Expression Analysis (LTEA) Assay for Hypoxia-inducible factor 1 (HIF1A) Trancription factor using HepaRG (AID 2283503);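 note: HIF1A transcript by TaqMan qRT-PCR normalized to ACTB GAPDH and POLR2A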
In short: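 HepaRG, 48 h exposure, 8-pt half-log series from 100 uM, 0.5% DMSO vehicle, duplicates. Readout: HIF1A transcript by qRT-PCR (Fluidigm array), housekeeping-normalised. Bidirectional curve fit vs DMSO baseline.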

[4] = read-out: 3-Hydroxy-3-Methylglutaryl-CoA Synthase 2 (HMGCS2), HMGCS2 (gene 3158); test: LTEA_HepaRG_HMGCS2: Life Technologies and Expression Analysis (LTEA) Assay for 3-Hydroxy-3-Methylglutaryl-CoA Synthase 2 (HMGCS2) using HepaRG (AID 2283504)
In short: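 Expression of HMGCS2 in human HepaRG liver cells is measured by qRT-PCR 48 h after dosing (highest 100 uM, half-log series, 0.5% DMSO). Values come from bidirectional concentration-response fitting with DMSO as baseline.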

[5] = read-out: HGF (gene 3082); test: LTEA_HepaRG_HGF: Life Technologies and Expression Analysis (LTEA) Assay for Hepatocyte Growth Facto (HGF) using HepaRG (AID 2283505)
In short: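 Gain or loss of HGF mRNA in human HepaRG liver cells after 48 h chemical exposure; eight concentrations up to 100 uM with 0.5% DMSO vehicle, quantified by TaqMan qRT-PCR.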

[6] = read-out: Intercellular Adhesion Molecule 1 (ICAM1), ICAM1 (gene 3383); test: LTEA_HepaRG_ICAM1: Life Technologies and Expression Analysis (LTEA) Assay for Intercellular Adhesion Molecule 1 (ICAM1) using HepaRG (AID 2283507)
In short: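 Gain or loss of transcript in HepaRG hepatic cells is quantified by qRT-PCR after 48 h chemical exposure (up to 100 uM, half-log steps), with DMSO as baseline.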

[7] = read-out: Insulin-like growth factor-binding protein 1 (IGFBP1), IGFBP1 (gene 3484); test: LTEA_HepaRG_IGFBP1: Life Technologies and Expression Analysis (LTEA) Assay for Insulin-like growth factor-binding protein 1 (IGFBP1) using HepaRG (AID 2283508)
In short: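 mRNA induction or loss was quantified by qRT-PCR after 48 h chemical exposure of human HepaRG cells, with 0.5% DMSO as vehicle and baseline. Concentration-response over eight points up to 100 uM.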

[8] = read-out: Interleukin 6 (IL6), IL6 (gene 3569); test: LTEA_HepaRG_IL6: Life Technologies and Expression Analysis (LTEA) Assay for Interleukin 6 (IL6) using HepaRG (AID 2283509)
In short: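 HepaRG cells exposed in duplicate for 48 h to eight half-log concentrations, top 100 uM, in 0.5% DMSO serum-free induction medium. mRNA measured by qRT-PCR, normalized to ACTB, GAPDH and POLR2A. Bidirectional fit versus DMSO.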

[9] = read-out: Interleukin 6 Receptor (IL6R), IL6R (gene 3570); test: LTEA_HepaRG_IL6R: Life Technologies and Expression Analysis (LTEA) Assay for Interleukin 6 Receptor (IL6R) using HepaRG (AID 2283510)
In short: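 Differentiated human HepaRG cells, plated 48 h then switched to serum-free induction medium, were dosed in duplicate for 48 h at eight half-log concentrations up to 100 uM in 0.5% DMSO. IL6R mRNA quantified by qRT-PCR, normalized to ACTB/GAPDH/POLR2A; bidirectional fit versus DMSO.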

[10] = read-out: Potassium channel subfamily K member 1 (KCNK1), KCNK1 (gene 3775); test: LTEA_HepaRG_KCNK1: Life Technologies and Expression Analysis (LTEA) Assay for Potassium channel subfamily K member 1 (KCNK1) using HepaRG (AID 2283511)
In short: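 Differentiated HepaRG cells, 48 h exposure in serum-free induction medium with 0.5% DMSO; 8 concentrations, half-log from 100 uM, duplicate. KCNK1 mRNA by qRT-PCR, normalized to ACTB, GAPDH, POLR2A; bidirectional fit vs DMSO.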

[11] = read-out: Keratin 19 (KRT19), KRT19 (gene 3880); test: LTEA_HepaRG_KRT19: Life Technologies and Expression Analysis (LTEA) Assay for Keratin 19 (KRT19) using HepaRG (AID 2283512)
In short: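 Gene-expression endpoint in the human liver line HepaRG after 48 h exposure to up to 100 uM test chemical with 0.5% DMSO vehicle; KRT19 mRNA by qRT-PCR, analyzed bidirectionally versus DMSO.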

[12] = read-out: JUN Transcription Factor, JUN (gene 3725); test: LTEA_HepaRG_JUN: Life Technologies and Expression Analysis (LTEA) Assay for JUN Transcription Factor using HepaRG (AID 2283513)
In short: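 Differentiated HepaRG cells were exposed to chemicals for 48 h in serum-free induction medium, 8 concentrations from 100 uM in half-log steps, 0.5% DMSO vehicle, in duplicate. JUN mRNA was quantified by TaqMan qRT-PCR, normalized to ACTB, GAPDH, POLR2A.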

[13] = read-out: Lipase C (LIPC), LIPC (gene 3990); test: LTEA_HepaRG_LIPC: Life Technologies and Expression Analysis (LTEA) Assay for Lipase C (LIPC) using HepaRG (AID 2283514)
In short: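 HepaRG cells, 48 h after plating, treated in duplicate for 48 h in serum-free induction medium over 8 half-log concentrations from 100 uM, 0.5% DMSO. LIPC mRNA by TaqMan qRT-PCR normalized to ACTB/GAPDH/POLR2A; bidirectional fit versus DMSO.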

[14] = read-out: Lipoprotein lipase (LPL), LPL (gene 4023); test: LTEA_HepaRG_LPL: Life Technologies and Expression Analysis (LTEA) Assay for Lipoprotein lipase (LPL) using HepaRG (AID 2283515)
In short: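 Differentiated HepaRG cells, plated 48 h, then exposed 48 h in serum-free induction medium to 8 concentrations (top 100 uM, half-log steps) in 0.5% DMSO, duplicate. LPL mRNA measured by qRT-PCR, normalized to ACTB, GAPDH and POLR2A.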

[15] = read-out: MicroRNA 122 (MIR122), gene 406906; test: LTEA_HepaRG_MIR122: Life Technologies and Expression Analysis (LTEA) Assay for MicroRNA 122 (MIR122) using HepaRG (AID 2283516); note: the transcript read is the microRNA miR-122
In short: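 Differentiated human HepaRG cells were exposed 48 h in serum-free induction medium to eight half-log concentrations (top 100 uM, 0.5% DMSO). Transcript level was measured by TaqMan qRT-PCR, normalized to ACTB, GAPDH and POLR2A, and fitted bidirectionally versus DMSO.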

[16] = read-out: matrix metalloproteinase-10 (MMP10), MMP10 (gene 4319); test: LTEA_HepaRG_MMP10: Life Technologies and Expression Analysis (LTEA) Assay for matrix metalloproteinase-10 (MMP10) using HepaRG (AID 2283517)
In short: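 Differentiated HepaRG cells in serum-free induction medium exposed 48 h in duplicate to 8-point half-log series up to 100 uM in 0.5% DMSO. mRNA quantified by qRT-PCR, normalised to ACTB, GAPDH, POLR2A; bidirectional fit versus DMSO.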

[17] = read-out: MYC, MYC (gene 4609); test: LTEA_HepaRG_MYC: Life Technologies and Expression Analysis (LTEA) Assay for MYC using HepaRG (AID 2283518)
In short: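 Cells are thawed, plated and cultured 48 h, then treated for 48 h with test chemicals (eight half-log concentrations from 100 uM, 0.5% DMSO vehicle). RNA is isolated and MYC expression quantified by qRT-PCR against three housekeeping genes.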

[18] = read-out: matrix metalloproteinase-3 (MMP3), MMP3 (gene 4314); test: LTEA_HepaRG_MMP3: Life Technologies and Expression Analysis (LTEA) Assay for matrix metalloproteinase-3 (MMP3) using HepaRG (AID 2283519)
In short: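 HepaRG cells (~100,000/well) in serum-free induction medium were dosed in duplicate for 48 h with an 8-point half-log series from 100 uM, 0.5% DMSO. MMP3 mRNA was quantified by Fluidigm TaqMan qRT-PCR, normalized to three housekeeping genes.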

[19] = read-out: Paternally Expressed 10 (PEG10), PEG10 (gene 23089); test: LTEA_HepaRG_PEG10: Life Technologies and Expression Analysis (LTEA) Assay for Paternally Expressed 10 (PEG10) using HepaRG (AID 2283520)
In short: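 Differentiated HepaRG cells, plated 48 h then switched to serum-free induction medium, were exposed in duplicate for 48 h to eight half-log concentrations topping at 100 uM in 0.5% DMSO. PEG10 mRNA was quantified by TaqMan qRT-PCR, normalised to ACTB, GAPDH and POLR2A.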

[20] = read-out: Nuclear factor NF-kappa-B p105 subunit (Homo sapiens) (UniProt P19838); test: LTEA_HepaRG_NFKB1: Life Technologies and Expression Analysis (LTEA) Assay for Nuclear Factor Kappa B Subunit 1 (NFKB1) using HepaRG (AID 2283521)
In short: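 Differentiated human HepaRG cells in serum-free induction medium with 0.5% DMSO were exposed for 48 h to eight half-log concentrations, top 100 uM, in duplicate. NFKB1 mRNA measured by Fluidigm TaqMan qRT-PCR, normalised to ACTB, GAPDH and POLR2A; bidirectional fit versus DMSO.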

Measured: AC50

Sequence of Hypoxia-inducible factor 1-alpha (Homo sapiens) (Q16665 whole entry, looked up): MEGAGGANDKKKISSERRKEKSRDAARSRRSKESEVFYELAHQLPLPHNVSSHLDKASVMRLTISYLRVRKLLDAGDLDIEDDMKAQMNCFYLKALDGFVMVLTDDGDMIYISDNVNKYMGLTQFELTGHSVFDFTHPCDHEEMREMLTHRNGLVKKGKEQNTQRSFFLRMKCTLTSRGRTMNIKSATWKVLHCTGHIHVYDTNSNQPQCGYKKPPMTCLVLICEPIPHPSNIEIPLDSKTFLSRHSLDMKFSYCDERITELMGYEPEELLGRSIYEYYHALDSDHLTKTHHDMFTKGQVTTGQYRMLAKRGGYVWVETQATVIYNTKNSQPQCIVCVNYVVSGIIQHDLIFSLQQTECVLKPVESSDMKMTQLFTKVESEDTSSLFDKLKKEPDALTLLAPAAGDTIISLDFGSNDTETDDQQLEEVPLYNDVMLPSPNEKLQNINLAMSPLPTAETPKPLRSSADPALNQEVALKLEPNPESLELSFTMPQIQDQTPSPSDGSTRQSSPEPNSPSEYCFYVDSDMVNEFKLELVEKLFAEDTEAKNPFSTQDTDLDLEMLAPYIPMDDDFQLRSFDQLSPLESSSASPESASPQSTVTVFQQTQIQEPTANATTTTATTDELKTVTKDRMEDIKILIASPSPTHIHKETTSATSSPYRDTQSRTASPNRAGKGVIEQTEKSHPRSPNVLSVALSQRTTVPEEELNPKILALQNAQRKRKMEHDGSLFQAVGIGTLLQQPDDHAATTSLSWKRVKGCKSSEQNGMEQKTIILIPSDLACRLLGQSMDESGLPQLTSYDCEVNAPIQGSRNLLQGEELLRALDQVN
Sequence of Nuclear factor NF-kappa-B p105 subunit (Homo sapiens) (P19838 whole entry, looked up): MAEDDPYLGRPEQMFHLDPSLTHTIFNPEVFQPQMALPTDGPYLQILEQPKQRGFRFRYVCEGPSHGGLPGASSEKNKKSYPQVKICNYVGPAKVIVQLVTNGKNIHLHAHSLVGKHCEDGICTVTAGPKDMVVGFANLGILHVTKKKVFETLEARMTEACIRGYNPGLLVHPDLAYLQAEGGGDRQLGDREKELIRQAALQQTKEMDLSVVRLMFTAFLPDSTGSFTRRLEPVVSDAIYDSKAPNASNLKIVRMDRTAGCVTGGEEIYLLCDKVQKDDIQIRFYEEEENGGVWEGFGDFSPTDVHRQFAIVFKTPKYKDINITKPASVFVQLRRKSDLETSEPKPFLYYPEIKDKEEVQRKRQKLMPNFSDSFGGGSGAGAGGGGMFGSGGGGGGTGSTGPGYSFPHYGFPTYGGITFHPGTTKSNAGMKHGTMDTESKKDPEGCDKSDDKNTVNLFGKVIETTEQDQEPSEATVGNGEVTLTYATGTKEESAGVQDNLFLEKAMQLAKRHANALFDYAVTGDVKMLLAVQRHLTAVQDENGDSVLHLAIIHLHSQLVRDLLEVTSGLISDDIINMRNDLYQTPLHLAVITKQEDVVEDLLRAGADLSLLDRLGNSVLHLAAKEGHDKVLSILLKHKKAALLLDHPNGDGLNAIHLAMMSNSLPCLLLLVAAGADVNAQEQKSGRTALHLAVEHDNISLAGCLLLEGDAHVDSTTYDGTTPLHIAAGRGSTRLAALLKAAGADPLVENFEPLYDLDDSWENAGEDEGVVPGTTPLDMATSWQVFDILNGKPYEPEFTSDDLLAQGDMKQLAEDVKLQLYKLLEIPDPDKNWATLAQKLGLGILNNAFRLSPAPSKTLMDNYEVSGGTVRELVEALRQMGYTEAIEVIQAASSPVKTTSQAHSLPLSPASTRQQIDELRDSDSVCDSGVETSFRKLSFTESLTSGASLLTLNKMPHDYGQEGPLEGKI

CC(C)O.CC(C)O.OCCN(CCO)CCO.OCCN(CCO)CCO.[Ti]
inactive: [1] | [2] | [3] | [4] | [5] | [6] | [7] | [8] | [9] | [10] | [11] | [12] | [13] | [14] | [15] | [16] | [17] | [18] | [19] | [20]

COc1ccccc1N
inactive: [1] | [2] | [3] | [4] | [5] | [6] | [7] | [8] | [9] | [10] | [11] | [12] | [13] | [14] | [15] | [16] | [17] | [18] | [19]

O=C(O)C1(c2ccc3c(c2)OC[C@H](Cc2ccc(-c4ccccc4)cc2)[C@H]3O)CCCC1
active: [2] 78.2 µM | [3] 82.3 µM | [6] 64.4 µM | [7] 50 µM | [8] 78.4 µM | [12] 88.4 µM | [19] 50 µM | [20] 76 µM
inactive: [1] | [4] | [5] | [9] | [10] | [11] | [13] | [14] | [15] | [16] | [17] | [18]
